uPA generation – qHTS for Inhibitors of Cell Surface uPA Generation; cell surface uPA generation assay, qHTS; Potency, µM (top dose mostly 38.3 µM), usual class: inhibitors; hit rate 0.31% among 330,000; AID 540303, 2011; active = well fitted inhibition curve with a large enough effect; inconclusive = small, poorly fitted or top-dose-only effect; inactive = no such curve, though single readings can be large or run the other way; tested in mouse RAW 264.7 cells; note: nearly all actives have a fitted effect of over 55% in size
VDR inhibitor – Inhibitors of the vitamin D receptor (VDR): qHTS | Vitamin D3 receptor (Homo sapiens), P11473 | Potency, µM, hits mostly inhibitors | AID 504847, 2011 | VDR-SRC2-3 peptide fluorescence polarization, 2 h | hit rate 0.93% among 400,000
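Compounds are added to VDR with labelled SRC2-3 coactivator peptide and held 2 h at room temperature. Inhibition of the VDR–peptide interaction is then read as a change in fluorescence polarization.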
TSG101-PTAP inh – qHTS Assay for Iinhibitors of HIV-1 Budding by Blocking the Interaction of PTAP/TSG101; Fluorescence polarization, FITC-PTAP peptide / Tsg101 binding; Potency, µM (doses to about 115 µM), hits mostly inhibitors; 340,000 tested, under 10 active; AID 493005, 2010; active = well fitted inhibition curve with a large enough effect in the main read-out, with a control signal flat, not every such curve was filed as active; inconclusive = small, poorly fitted or top-dose-only effect, or effect the other way, or a change in a side signal; inactive = no such curve, though single readings can be large or run the other way
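Fluorescence polarization binding of Tsg101 binding domain (10 uM final) to FITC-labeled PTAP peptide (50 nM final) in HEPES pH 7.5 buffer with NaCl, Tween 20, EDTA, TCEP. Compounds added before peptide; binding 20 min at RT.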
TSHR antag – Antagonists of the Thyroid Stimulating Hormone Receptor: HTS campaign. TSHR-expressing cells, TSH-stimulated cAMP HTRF, 2 h; hits give low values. activity change, negative = inhibition, % at 11.5 µM. hit rate 0.2% among 330,000. Thyrotropin receptor (Homo sapiens), P16473;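 active = activity change below a set negative limit, meaning inhibition stronger than a set level, cut at about -70% in these data; inconclusive = activity change between two set negative limits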
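TSHR-expressing cells were treated with compounds, then stimulated with TSH at EC80 (4nM final) for 2 hours at 37 deg C. Cellular cAMP was measured by HTRF competition between lysate cAMP and cAMP-d2 for a cryptate-labelled anti-cAMP antibody.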
PLK1 PBD inh – qHTS for Inhibitors of PLK1-PDB (polo-like kinase 1 - polo-box domain): Primary Screen; Plk1 PBD binding of FITC phosphopeptide, fluorescence polarization; AID 720504, 2013; hit rate 2.8% among 360,000; Potency, µM, usual class: inhibitors; note: series mostly up to about 57 µM; nearly all actives have a fitted effect of over 65% in size
Target sequence (P53350 whole entry, looked up, the tested form may be a part): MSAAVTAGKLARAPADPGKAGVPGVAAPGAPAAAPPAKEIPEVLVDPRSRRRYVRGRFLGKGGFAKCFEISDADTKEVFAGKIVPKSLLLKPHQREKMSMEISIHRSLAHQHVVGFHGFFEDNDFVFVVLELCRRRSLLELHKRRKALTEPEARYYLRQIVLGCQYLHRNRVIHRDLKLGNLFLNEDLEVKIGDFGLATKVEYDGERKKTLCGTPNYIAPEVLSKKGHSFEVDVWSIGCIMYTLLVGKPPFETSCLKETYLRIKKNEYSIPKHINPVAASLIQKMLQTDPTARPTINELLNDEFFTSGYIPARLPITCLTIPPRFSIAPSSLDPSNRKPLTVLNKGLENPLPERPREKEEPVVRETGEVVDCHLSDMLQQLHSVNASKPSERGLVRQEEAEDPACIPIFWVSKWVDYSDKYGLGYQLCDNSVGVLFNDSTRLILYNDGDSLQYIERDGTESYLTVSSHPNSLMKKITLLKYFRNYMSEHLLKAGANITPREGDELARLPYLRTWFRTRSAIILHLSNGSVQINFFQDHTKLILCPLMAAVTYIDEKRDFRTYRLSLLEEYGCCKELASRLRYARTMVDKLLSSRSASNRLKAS
A number is an active result; i = inactive; ? = inconclusive; nt = no result shown. In the library only some 3.1% were active in any assay of this set; here they are far more common. Unless noted, calls come from the whole dose curve; as a rule, active = well fitted curve in the direction sought with a large enough effect; inconclusive = small, poorly fitted or top-dose-only effect, or another doubt; inactive = no such curve, though single readings can be large; an effect the other way counts as inactive or inconclusive.

SMILES	uPA generation	VDR inhibitor	TSG101-PTAP inh	TSHR antag	PLK1 PBD inh
CC(=O)Oc1cc2c(C(=O)NCCCN3CCOCC3)c(C)oc2c2ccccc12	i	i	i	i	30µM
Cc1nc2scc(C)n2c(=O)c1S(=O)(=O)Nc1ccc(N2CCOCC2)c(Cl)c1	i	i	i	i	26.7µM
COc1cc(C2Nc3cccc4cccc(c34)N2)ccc1OC(C)=O	i	i	i	i	27µM
O=S(=O)(Nc1cccc(Cl)c1)c1ccc2oc(=S)[nH]c2c1	i	?	i	i	33.6µM
Cc1c(C(=O)Nc2cccc(C(F)(F)F)c2)oc2ccc(S(=O)(=O)N(C)C3CCCCC3)cc12	nt	i	nt	nt	nt
Clc1cccc(-c2nnc3sc(-c4ccc5c(c4)OCO5)nn23)c1	nt	nt	nt	i	nt
Cc1c(C#N)c2ccccc2n1CC(=O)N1CCCc2ccccc21	i	i	i	i	i
O=C(CN1C(=O)N/C(=C\c2ccccc2OCc2ccc(C(=O)O)cc2)C1=O)Nc1ccccc1F	i	i	i	i	?
O=C(N/C(=C\c1ccccc1)C(=O)N1CCCCCC1)c1ccccc1	i	i	i	i	29.9µM
Cc1ccc(S(=O)(=O)N2c3ccccc3NC(=O)CC2C)cc1 (stereo not drawn)	i	i	i	i	i
COC(=O)c1ccccc1NC(=S)NC(NC(=O)c1ccccc1[N+](=O)[O-])C(Cl)(Cl)Cl (stereo not drawn)	i	i	i	i	27µM
O=S(=O)(c1cccs1)N1CCN(S(=O)(=O)c2cccs2)CC1	i	i	i	i	i
CCCCCCCC1=CC2=CC(=O)C(C)(OC(C)=O)C(=O)C2=CN1CCc1ccccc1 (stereo not drawn)	nt	nt	nt	i	nt
COc1ccc(C)cc1NC(=O)CCNS(=O)(=O)c1ccc2c(c1)CC(C)N2C(C)=O (stereo not drawn)	i	i	i	i	i
O=C(/C=C/c1ccc(F)cc1)Nc1cc(S(=O)(=O)N2CCOCC2)ccc1N1CCCC1	i	i	i	i	i
Cc1ccc(-c2cc(C(=O)N/N=C/C=C/c3ccccc3)n[nH]2)s1	i	?	i	i	6.7µM
O=c1nc(SCc2c(F)cccc2Cl)nc(-c2ccc(Cl)cc2)[nH]1	i	i	i	i	21µM
CCOc1cccc(C(=O)N/N=C/c2coc3ccccc3c2=O)c1	i	?	i	i	?
O=C(Nc1nc2cc3c(cc2s1)OCCO3)C1=COCCO1	?	?	i	i	24µM
Cc1nn(-c2ccccc2)c(OC(=O)C(C)C)c1Sc1ccc(Cl)cc1	nt	89.1µM	nt	nt	nt
COCc1nnc(NC(=O)COc2ccc3c(c2)OCO3)s1	i	i	i	i	16.8µM
COc1ccccc1N1CCN(Cc2ccc(O)c3ncccc23)CC1	nt	i	i	i	i
CCC1C(=O)N=C(SCC(=O)Nc2ccc(Br)cn2)NC1=O (stereo not drawn)	i	?	i	i	26.7µM
COc1cccc(NC(=O)c2cn(C)c(=O)c3cc(OC)c(OC)cc23)c1	i	i	i	i	2.99µM
COc1cc(OC)c(NC(=O)c2noc3c2CSc2ccccc2-3)cc1Cl	nt	i	nt	nt	nt
SMILES	uPA generation	VDR inhibitor	TSG101-PTAP inh	TSHR antag	PLK1 PBD inh
CNC(=S)N(Cc1cccs1)Cc1cc2ccc(OC)cc2[nH]c1=O	i	i	i	i	i
Nc1nc(Cl)nc2ccc(Br)cc12	i	i	i	i	16.8µM
COc1ccc(NC(=O)c2ccccc2F)cc1Cl	i	i	i	i	i
COc1ccc(/C=C(\C#N)C(=O)Nc2cc(S(=O)(=O)N3CCOCC3)ccc2N2CCCC2)cc1	i	35µM	i	i	6.7µM
CC1(C)CC2(CC(c3ccc(F)cc3)c3ccc(O)cc3O2)NC(=S)N1 (stereo not drawn)	i	i	i	i	i
CCOc1ccc(CCNC(=O)c2ccc(Cn3c(=O)c4cccn4c4cccnc43)cc2)cc1	nt	i	nt	nt	nt
COc1cc(CNCCSc2nnnn2C)ccc1OCc1ccc(C)cc1	nt	i	nt	nt	nt
Oc1ccc(Br)cc1-c1cc(-c2ccccc2Cl)[nH]n1	i	?	i	i	23.8µM
CCN(CC)CCCN1C(=O)C(O)=C(C(=O)c2cc3ccccc3o2)C1c1ccccn1 (stereo not drawn)	i	i	i	i	27µM
CC(C)C[C@H]1CNC(=S)N1C[C@H]1CCCN1C[C@H](Cc1ccc(O)cc1)N1C[C@H](CC(C)C)N(CC2CCCCCC2)C1=S	nt	nt	nt	nt	i
COCCCNC(=O)c1ccc(NC(=O)N2CCCCc3ccccc32)cc1	nt	i	nt	nt	nt
COc1cccc(C(c2c(C)[nH]n(-c3ccccc3)c2=O)c2c(C)[nH]n(-c3ccccc3)c2=O)c1O	i	?	i	i	21.2µM
Cc1ccc(OCc2nc3ccccc3n2Cc2ccccc2Cl)cc1	nt	i	nt	nt	nt
CSc1nc(O)c(C(c2ccc(OC(C)C)cc2)c2c(O)nc(SC)[nH]c2=O)c(=O)[nH]1	i	22µM	i	nt	11µM
S=c1nc(-c2ccc(Br)cc2)[nH]c2ccccc12	i	?	i	i	12µM
CN(C)c1ccc(/C=N/N2C(=S)SC(C)(C)C2N(O)C(=O)Nc2ccc([N+](=O)[O-])cc2)cc1 (stereo not drawn)	i	i	i	i	27µM
COc1ccc(C2=Nc3ccc(F)cc3NC(c3cccc(C(F)(F)F)c3)=N2)cc1	nt	i	nt	nt	nt
CCc1ccc(/C=C2/SC(=S)N(CCCC(=O)Nc3ccccc3C(=O)O)C2=O)cc1	i	?	i	i	24µM
CCOc1ccc(OCC)c(Nc2nc3ccc(C(=O)c4ccccc4)cc3n3cnnc23)c1	nt	i	nt	nt	nt
CCOc1cc(/C=C2\N=C(C)OC2=O)cc(Br)c1OCCc1ccccc1	i	?	i	i	?
O=C(N/C(=C/c1cccc(Br)c1)C(=O)N1CCOCC1)c1ccco1	nt	nt	nt	nt	i
CCOC(=O)c1c(NC(=S)NC)sc2c1CC(C)(C)SC2	i	?	i	i	23.8µM
O=C(O)c1cc(O)c2c(c1)[C@H]([C@H]1c3cc(C(=O)O)cc(O)c3C(=O)c3c(O[C@@H]4O[C@H](CO)[C@@H](O)[C@H](O)[C@H]4O)cccc31)c1cccc(OC3O[C@H](CO)[C@@H](O)[C@H](O)[C@H]3O)c1C2=O (stereo partly drawn)	i	?	i	nt	1.68µM
[O-]/[N+](=C/c1ccco1)c1ccccc1	i	i	i	i	i
CCN(CC)C(=O)c1cc(Cl)ccn1	i	i	i	i	11.9µM
CCOC(=O)C1=CC[C@@H](c2ccccc2)N(S(=O)(=O)c2ccc(C)cc2)[C@H]1/C=C/c1ccccc1	nt	nt	nt	nt	i
O=C(N/N=C\c1ccc(Cl)s1)c1ccc(Cn2cccn2)o1	i	71µM	i	i	27µM
O=C(CSc1nc2[nH]ncc2c(=O)[nH]1)NCc1ccccc1	i	i	i	i	i
CC1(C)CC(CC(=O)NNc2nc(-c3ccccc3)cs2)C(=O)O1 (stereo not drawn)	i	?	i	i	26.7µM
CCCCN(C)C(=O)C1CCC(CNS(=O)(=O)c2ccc(Cl)cc2)CC1 (stereo not drawn)	nt	i	nt	nt	nt
